An excerpt weighted towards active compounds, which were near 5.1% of everything screened.
RAM inhibit: inhibitors of the yeast RAM network, primary screen, dse1pr::URA3 reporter, 5-FOA selection; S. cerevisiae dse1pr::URA3 reporter, 5-FOA growth OD615, 2 d; analog-sensitive cbk1-as2 kinase mutant strain; inhibition, % at 50 µM; 190,000 compounds, 1.8% hits;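 active = inhibition above a set limit, 3 SD over mean compound inhibition, cut at about 8.4% in these data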;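 note: 0% = DMSO-only wells with no growth and 100% = 10 µM 1-NA-PP1 full growth; inhibition rescues growth on 5-FOA so higher OD means more RAM inhibition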
Cl transport mod: KCC2 cotransporter modulators, thallium flux, primary screen, cell-based, HEK293 KCC2, FluoZin-2 fluorescence, MLSMR. B-score of Tl+ flux slope (higher = more flux/activation; lower = inhibition) at 10 µM. AID 1456, 2008. 190,000 compounds, 2.2% hits. Solute carrier family 12 member 5 (Homo sapiens), Q9H2X9. KCC2 cells, thallium flux FluoZin-2 fluorescence;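 active = thallium flux slope and its plate-corrected score both differing from the plate sample mean at a set confidence after two filtering rounds, in either direction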;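 note: slope of fluorescence scaled to starting intensity during 10 to 20 s after thallium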
S1P3 antagonist: S1P3 receptor antagonists, primary screen, cell-based; Sphingosine 1-phosphate receptor 3 (Homo sapiens), Q99500; CHO S1P3 NFAT-BLA reporter, FRET fluorescence, antagonist mode; inhibition, % at 4.98 µM; 170,000 compounds, 0.27% hits;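 active = inhibition above the plate cutoff, the mean inhibition of test wells on that plate plus 3 SD, cut at about 28% in these data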;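 note: cells challenged with S1P at its EC80 of 0.8 µM; blue over green emission ratio from cleaved BLA substrate after 4 h stimulation; 0% = S1P-stimulated wells and 100% = unstimulated DMSO-only wells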
S1P4 ag: S1P4 receptor agonists, primary screen, cell-based; Sphingosine 1-phosphate receptor 4 (Homo sapiens), O95977; S1P4-expressing cell line, agonist reporter assay; activation, % at 4.98 µM; 220,000 compounds, 0.35% hits; AID 1509, 2009; in the data active = activation above about 11%;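 note: 0% = DMSO vehicle and 100% = reference agonist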
Target sequence (O95977 whole entry, looked up): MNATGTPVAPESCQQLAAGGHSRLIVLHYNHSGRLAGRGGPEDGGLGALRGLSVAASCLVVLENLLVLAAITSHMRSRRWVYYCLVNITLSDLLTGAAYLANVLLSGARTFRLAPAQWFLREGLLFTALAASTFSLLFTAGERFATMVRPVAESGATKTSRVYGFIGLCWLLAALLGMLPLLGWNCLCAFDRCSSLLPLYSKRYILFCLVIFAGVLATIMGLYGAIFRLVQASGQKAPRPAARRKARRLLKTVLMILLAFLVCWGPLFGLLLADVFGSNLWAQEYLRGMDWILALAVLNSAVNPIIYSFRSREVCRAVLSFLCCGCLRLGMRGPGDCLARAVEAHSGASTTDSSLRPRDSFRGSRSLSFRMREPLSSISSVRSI
S1P4 antagonist: S1P4 receptor antagonists, primary screen, cell-based. 220,000 compounds, 0.26% hits. S1P4-expressing cells, antagonist mode, reporter read-out. inhibition, % at 4.98 µM. Sphingosine 1-phosphate receptor 4 (Homo sapiens), O95977. AID 1510, 2009; in the data active = inhibition above about 29%;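 note: 0% = wells stimulated with agonist and 100% = vehicle wells without agonist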
ROMK primary: ROMK potassium channel modulators, primary screen, cell-based, thallium flux, MLSMR library; ATP-sensitive inward rectifier potassium channel 1 (Homo sapiens), P48048; Tet-inducible ROMK, thallium flux fluorescence; actives lie on both sides; B-score at 10 µM; 130,000 compounds, 2% hits; AID 1918, 2009;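 active = signal ratio slope over the read window, or its plate-corrected B-score, at least 3 SD from the plate mean, either direction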;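 note: B-score of the F/F0 ratio slope over 7 to 12 s after thallium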
Target sequence (P48048 whole entry, looked up): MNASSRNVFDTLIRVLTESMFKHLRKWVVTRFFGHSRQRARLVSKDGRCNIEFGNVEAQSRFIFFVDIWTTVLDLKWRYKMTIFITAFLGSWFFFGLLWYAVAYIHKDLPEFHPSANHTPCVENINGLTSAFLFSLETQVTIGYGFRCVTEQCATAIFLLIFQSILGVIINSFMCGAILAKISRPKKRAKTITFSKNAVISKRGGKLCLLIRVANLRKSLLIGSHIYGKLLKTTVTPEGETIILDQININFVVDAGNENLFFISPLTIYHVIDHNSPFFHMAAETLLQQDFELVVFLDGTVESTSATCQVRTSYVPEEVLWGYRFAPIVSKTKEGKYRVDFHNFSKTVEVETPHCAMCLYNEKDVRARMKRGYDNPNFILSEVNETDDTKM
KCC2 sec1: KCC2 modulators in sodium-free buffer, confirmation, cell-based, HEK293 KCC2, thallium flux, secondary assay; shares compounds with Cl transport mod; FluoZin2 fluorescence; stronger effect = higher value; normalised thallium flux (F/F0 slope) at 10 µM; 3,700 compounds, 15% hits;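 active = thallium flux slope above the same plate's solvent-only control mean plus 3 SD; inconclusive = the two replicate wells disagree; inactive = no significant difference from solvent-only control wells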
KCC2 bumet counter: thallium flux persisting under bumetanide in KCC2 cells, confirmation, counter-screen for KCC2 modulator project, cell-based, HEK293 KCC2, FluoZin2, secondary assay 3; HEK293-KCC2 + bumetanide/ouabain; stronger effect = higher value; 3,700 compounds, 49% hits; shares compounds with Cl transport mod; normalized thallium flux at 10 µM;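 active = thallium entry rate above the same plate's blocked-transporter control wells by more than 3 SD; inconclusive = the two repeat wells disagree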;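 note: raw slope of fluorescence over initial fluorescence between 10 and 20 s after thallium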
KCC2 sec2: KCC2 modulators without ouabain present, confirmation, cell-based, HEK293 KCC2, thallium flux, FluoZin2, secondary assay 2. normalized thallium flux at 10 µM. thallium flux FluoZin2 fluorescence; actives lie on both sides; F/F0 rise rate, 10–20 s post-thallium. 3,700 compounds, 23% hits. shares compounds with Cl transport mod;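 active = thallium flux slope more than 3 SD above or below the plate's solvent-only control mean, mostly below; inconclusive = the two repeat wells disagreed; inactive = no significant shift from solvent-only controls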;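 note: raw slope with 0.1% DMSO as baseline and bumetanide as block control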
HEK counter1: thallium flux modulation in parental HEK cells, confirmation, counter-screen for KCC2 modulator project, cell-based, counterscreen 1. HEK293 parental cells, thallium flux FluoZin2, ouabain; baseline-ratio fluorescence slope, 10–20 s after thallium. shares compounds with Cl transport mod. 3,700 compounds, 46% hits. AID 1716, 2009. thallium flux rate (normalised fluorescence) at 10 µM;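 active = thallium flux rate significantly above the same plate's solvent-only control wells, beyond their mean plus 3 SD; inconclusive = the two replicate wells gave conflicting results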
KCC2 retest ouab: KCC2 inhibitors and activators, ouabain retest, confirmation, HEK-KCC2 cells. raw Tl+ flux slope (below DMSO = inhibition, above = activation) at 10 µM. HEK293-KCC2, thallium flux FluoZin2 fluorescence; bidirectional: low = inhibitor, high = activator. 3,700 compounds, 48% hits. shares compounds with Cl transport mod;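 active = thallium flux slope beyond 3 SD from same-plate DMSO control mean in most replicates, usually higher, sometimes lower; inconclusive = repeat tests gave conflicting results; inactive = no significant difference from controls in most replicates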;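 note: slope of initial-normalized fluorescence between seconds 10 and 20 after thallium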
HEK counter2: native HEK Tl+ uptake effects, second counter-screen – HEK cells, counterscreen 2, counter-screen for KCC2 modulator project, confirmation; 3,700 compounds, 33% hits; shares compounds with Cl transport mod; HEK293 parental, thallium flux FluoZin-2 fluorescence slope; AID 1718, 2009; thallium flux slope at 10 µM;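 active = thallium flux slope above the same plate's solvent-control mean plus 3 SD in both duplicate wells; inconclusive = duplicate wells that disagreed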;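 note: run without ouabain in cells lacking the KCC2 cotransporter; slope of fluorescence scaled to its starting value between 10 and 20 s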
Starred values were filed as active, the others as inactive; ? = inconclusive; nt = no result given.

SMILES	RAM inhibit	Cl transport mod	S1P3 antagonist	S1P4 ag	S1P4 antagonist	ROMK primary	KCC2 sec1	KCC2 bumet counter	KCC2 sec2	HEK counter1	KCC2 retest ouab	HEK counter2
Cc1[nH]c2ccccc2c1/C=C/c1nc2ccccc2c(=O)[nH]1	nt	0.97	23	0	-44	-0.042	nt	nt	nt	nt	nt	nt
O=C(Nc1nc2c(s1)CN(Cc1ccccc1)CC2)C1CCCC1	1	-3*	-9	0	-3	-0.21	0.0082	0.0059	0.033	0.0075	?	0.011
COc1ccc(-n2c(Cc3cccn3C)nnc2SCC(=O)Nc2ccc(F)cc2)cc1	7	-3.1*	12	0	12	nt	0.0089	0.005	0.036	0.0072	0.019	0.011
COP1(=O)C=C[C@H](N(Cc2ccccc2)S(=O)(=O)c2ccccc2[N+](=O)[O-])[C@@H](C)O1 (stereo partly specified)	nt	-0.56	nt	nt	nt	nt	nt	nt	nt	nt	nt	nt
COCCNC(=S)N/N=C(\C)c1cccc(C(F)(F)F)c1	1	5.8*	-5	1	-4	-0.24	0.017	0.02*	0.03	0.012*	0.019	0.015*
O=C(CSc1ncnc2c1oc1ccccc12)NC1CCCCC1	1	-3.8*	-5	3	-12	nt	0.0095	0.0057	?	0.0067	0.02*	0.011
O=C(COC(=O)c1ccncc1)c1ccc(Cl)c(Cl)c1	2	-0.43	-5	1	-1	-0.71	nt	nt	nt	nt	nt	nt
CCc1cccc(CC)c1NC(=O)COC(=O)CC1c2ccccc2CCN1S(=O)(=O)c1ccccc1 (stereo unspecified)	4	0.25	-3	2	-3	nt	nt	nt	nt	nt	nt	nt
COc1ccccc1OCC(=O)N1CC2(C)CC1CC(C)(C)C2 (stereo unspecified)	-1	5*	nt	2	-10	-0.54	0.0086	0.006	0.033	0.008	0.022	0.01
Cc1ccc(C(=O)NC(=S)NCc2ccco2)cc1	-2	19*	-7	0	2	0.42	0.014*	0.022*	0.035	0.027*	0.029*	0.016*
CCOC(=O)c1c(NC(=S)Nc2ccccc2)sc2c1CC(C)(C)SC2	3	2.1	-19	0	-21	-0.12	nt	nt	nt	nt	nt	nt
Cc1ccc(-c2nn(Cc3ccccc3)cc2/C=C/C(=O)O)cc1C	7	-8.1*	nt	0	-10	-0.26	0.008	0.005	0.021*	0.008	0.011*	0.01
CC(C)C(=O)N1CCC(CN=CC2=C(O)CC(C)(C)CC2=O)CC1	0	0	nt	-2	-14	0.07	nt	nt	nt	nt	nt	nt
C/C(=N/OC(=O)c1ccc(Cl)cc1Cl)c1oc(C)nc1C	nt	0.56	4	0	2	nt	nt	nt	nt	nt	nt	nt
O=C(c1ccc2c(=O)n(C3CCCC3)c(=S)[nH]c2c1)N1CCN(C2CCCCC2)CC1	0	8.3*	4	0	-3	-1.3	0.0063	0.0098*	0.029	0.015*	0.021	0.013*
COc1ccc(S(=O)(=O)Nc2ccccn2)cc1C	0	0.62	-8	2	-9	0.87	nt	nt	nt	nt	nt	nt
Cc1nn(-c2ccc(F)cc2)c(C)c1NS(=O)(=O)c1ccc(Cl)cc1	1	-4.6*	-3	2	-6	nt	0.0057	0.0049	0.022*	0.0068	?	0.01
Cc1[nH]n(-c2c(Cl)cc(Cl)cc2Cl)c(=O)c1C=Nc1ccc(S(=O)(=O)N2CCOCC2)cc1	0	0.055	-1	0	-9	0.019	nt	nt	nt	nt	nt	nt
Cc1ccc(-n2c(C)nn(CCOc3ccccc3)c2=O)cc1	0	-0.54	9	-1	-7	-0.22	nt	nt	nt	nt	nt	nt
COCC(C)n1c(C)cc(C(=O)CSc2ccc(NC(C)=O)cc2)c1C (stereo unspecified)	1	-5.8*	nt	0	-5	-0.84	0.0082	0.0056	0.035	0.0079	0.02	0.012
COc1cccc(/C=N/NC(=O)CSc2cccc3cccnc23)c1	nt	28*	-1	-1	25	-1.7	0.011	0.03*	0.035	?	0.03*	0.012
CCn1nnnc1SCC(=O)Nc1nnc(C(C)C)s1	1	nt	-21	-1	3	nt	nt	nt	nt	nt	nt	nt
CN1C(=O)C(N=Nc2ccccc2C(=O)O)N(C)C1=S (stereo unspecified)	6	-4.7*	4	1	0	-0.13	0.0073	0.0017*	?	0.0054*	0.015*	0.0095
COc1cc(C(=O)NC(=S)Nc2ccc3c(c2)C(=O)N(C)C3=O)cc(OC)c1OC	4	-0.13	3	0	-10	0.64	nt	nt	nt	nt	nt	nt
O=C(Nc1nnc(-c2ccco2)o1)c1cccc(Cl)c1	1	24*	-14	2	-9	2.5	0.019*	0.063*	0.034	0.034*	0.049*	0.015*
Cc1ccc(-n2ncc3c(SCc4cccc(C)c4)ncnc32)cc1	8	6.6*	-8	1	-26	nt	0.0074	0.022*	0.042*	0.022*	0.031*	0.026*
COc1cc(-c2nc(CN(C)Cc3nnc(C)o3)c(C)o2)ccc1F	2	-2	-11	-1	-14	nt	nt	nt	nt	nt	nt	nt
Cc1ccc(NC(=O)Nc2cnc3ccccc3c2)cc1	4	0.35	13	4	-4	nt	nt	nt	nt	nt	nt	nt

Assay outcomes: PubChem, several laboratories
